# Results: PubChem BioAssay (EPA / NIEHS)
# Records with an inconclusive call do not appear. Activity calls are given as the source filed them. How the source made its calls, unless noted: active means hit-call score of the fitted dose curve at least 0.9, where 1 is the maximum; inconclusive means response in the unintended direction; inactive means score below 0.9.
# Key:
# [1] = CCTE_Mundy_HCI_Cortical_Synap_Neur_Matur_BPCount: CCTE's Synaptogenesis and Neurite Maturation Assay in rat cortical cells for Branch Point Count, Mundy Lab (AID 2284211; active means hit-call score of the fitted dose curve at least 0.9, where 1 is the maximum; inactive means score below 0.9)
# Summary of the method: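 Rat primary cortical cultures, AraC added DIV 5; chemicals dosed DIV 7 through DIV 12. Fixed cells stained for MAP2, synaptophysin and Hoechst; neurite branch points counted by automated high-content imaging, fitted relative to DMSO.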
# [2] = CCTE_Mundy_HCI_Cortical_NOG_NeuriteCount: CCTE's Neurite Outgrowth Assay in rat cortical cells for Neurite Count, Mundy Lab (AID 2284212; active means hit-call score of the fitted dose curve at least 0.9, where 1 is the maximum; inactive means score below 0.9;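 further: cells fixed about two days after chemical exposure began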)
# Summary of the method: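 Neurite number per cell from high-content imaging of betaIII-tubulin immunostaining, with Hoechst nuclear counterstain.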
# [3] = CCTE_Mundy_HCI_Cortical_Synap_Neur_Matur_NeuriteCount: CCTE's Synaptogenesis and Neurite Maturation Assay in rat cortical cells for Neurite Count, Mundy Lab (AID 2284222; active means hit-call score of the fitted dose curve at least 0.9, where 1 is the maximum; inactive means score below 0.9;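 further: exposure from day 7 to day 12 in vitro with readout at day 12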)
# Summary of the method: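 Rat cortical neurons, 96-well; AraC DIV 5; chemical + media change DIV 7; end DIV 12. Fix PFA/Hoechst, anti-MAP2 + anti-synaptophysin IF. HCI neurite count vs DMSO baseline.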
# [4] = CCTE_Mundy_HCI_Cortical_NOG_NeuronCount: CCTE's Neurite Outgrowth Assay in rat cortical cells for Neuron Count, Mundy Lab (AID 2284236);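 further: neurons counted by imaging betaIII-tubulin and Hoechst stained cortical cells; cells exposed to compound for about 48 hours before fixation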
# Summary of the method: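 Read-out: neuron number by high-content imaging of betaIII-tubulin (Alexa Fluor-488) and Hoechst-labelled rat primary cortical cells.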
# [5] = CCTE_Mundy_HCI_Cortical_NOG_BPCount: CCTE's Neurite Outgrowth Assay in rat cortical cells for Branch Point Count, Mundy Lab (AID 2284237; active means hit-call score of the fitted dose curve at least 0.9, where 1 is the maximum; inactive means score below 0.9;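 on AC50: branch points counted about two days after chemical exposure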)
# Summary of the method: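 Measured 50.33 h after dosing, this morphology endpoint uses rat primary cortical cultures labelled for betaIII-tubulin. Branch points are quantified by high-content imaging, with DMSO as negative control and baseline.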
# [6] = target: human Thyroid Receptor Alpha (TRa), THRA (gene 7067) (UniProt P10827); experiment: NVS_NR_hTRa_Antagonist: NovaScreen (NVS) Nuclear Receptor Binding Assay for human Thyroid Receptor Alpha Antagonism (TRa) (AID 2283362);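 further: activity is loss of signal relative to DMSO baseline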
# human Thyroid Receptor Alpha (TRa), THRA (gene 7067), sequence (P10827 whole entry, looked up): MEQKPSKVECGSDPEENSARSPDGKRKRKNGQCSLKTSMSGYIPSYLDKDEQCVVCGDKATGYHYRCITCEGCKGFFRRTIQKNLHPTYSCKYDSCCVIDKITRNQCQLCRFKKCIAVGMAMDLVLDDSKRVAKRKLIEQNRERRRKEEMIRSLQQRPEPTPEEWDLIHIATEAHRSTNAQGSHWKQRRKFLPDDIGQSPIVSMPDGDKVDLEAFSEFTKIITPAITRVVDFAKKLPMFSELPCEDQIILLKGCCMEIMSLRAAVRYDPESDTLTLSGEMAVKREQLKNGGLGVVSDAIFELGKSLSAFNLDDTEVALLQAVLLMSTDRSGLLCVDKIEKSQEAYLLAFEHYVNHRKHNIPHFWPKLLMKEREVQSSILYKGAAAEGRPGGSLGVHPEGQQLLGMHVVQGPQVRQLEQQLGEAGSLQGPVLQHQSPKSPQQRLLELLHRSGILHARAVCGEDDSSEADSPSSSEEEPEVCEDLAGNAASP
# Summary of the method: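 Extracted protein, cell-free; 1 h incubation after dosing; AlphaLISA chemiluminescence binding readout. DMSO = baseline/neg ctrl; signal loss = activity. Primary: duplicate, 25 uM; secondary: conc. series on actives.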
# rat CYP3A1, gene 25642 = experiment: NVS_ADME_rCYP3A1: NovaScreen (NVS) CYP450-related Enzyme Activity (ADME) Assay for rat CYP3A1 (AID 2283126)
# Summary of the method: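 Cell-free recombinant CYP assay with fluorescent substrate, read 0.5 h after dosing. Screened at 10 uM in duplicate, hits at up to 20 uM in concentration-response; loss of signal versus acetonitrile baseline.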
# [7] = target: human CYP2D6, CYP2D6 (gene 1565) (UniProt P10635); experiment: NVS_ADME_hCYP2D6: NovaScreen (NVS) CYP450-related Enzyme Activity (ADME) Assay for human CYP2D6 (AID 2283107)
# human CYP2D6, CYP2D6 (gene 1565), sequence (P10635 whole entry, looked up): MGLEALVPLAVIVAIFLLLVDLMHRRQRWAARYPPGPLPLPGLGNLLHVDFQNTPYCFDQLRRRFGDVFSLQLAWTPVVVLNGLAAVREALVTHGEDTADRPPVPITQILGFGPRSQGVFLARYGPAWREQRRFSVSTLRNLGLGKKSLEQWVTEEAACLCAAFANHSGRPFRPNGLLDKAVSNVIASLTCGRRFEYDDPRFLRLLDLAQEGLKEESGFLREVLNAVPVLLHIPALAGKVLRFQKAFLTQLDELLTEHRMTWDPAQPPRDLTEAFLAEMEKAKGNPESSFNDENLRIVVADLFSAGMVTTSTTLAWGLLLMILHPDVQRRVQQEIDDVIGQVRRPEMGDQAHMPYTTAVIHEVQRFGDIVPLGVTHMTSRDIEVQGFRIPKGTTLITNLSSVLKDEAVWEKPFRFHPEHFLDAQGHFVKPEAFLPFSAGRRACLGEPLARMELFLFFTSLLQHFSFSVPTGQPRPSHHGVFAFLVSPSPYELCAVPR
# Summary of the method: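 Insect-cell recombinant enzyme + fluorogenic substrate, cell-free; 1 h incubation; fluorescence intensity readout. Acetonitrile = neg. ctrl/baseline. Single-point 10 uM, duplicate; follow-up concentration series.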
# [8] = target: human Beta-secretase (BACE), BACE1 (gene 23621) (UniProt P56817); experiment: NVS_ENZ_hBACE: NovaScreen (NVS) Enzymatic Assay for human Beta-secretase (BACE) (AID 2283140);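 further: hits are inhibitors that reduce fluorescent substrate signal versus DMSO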
# human Beta-secretase (BACE), BACE1 (gene 23621), sequence (P56817 whole entry, looked up): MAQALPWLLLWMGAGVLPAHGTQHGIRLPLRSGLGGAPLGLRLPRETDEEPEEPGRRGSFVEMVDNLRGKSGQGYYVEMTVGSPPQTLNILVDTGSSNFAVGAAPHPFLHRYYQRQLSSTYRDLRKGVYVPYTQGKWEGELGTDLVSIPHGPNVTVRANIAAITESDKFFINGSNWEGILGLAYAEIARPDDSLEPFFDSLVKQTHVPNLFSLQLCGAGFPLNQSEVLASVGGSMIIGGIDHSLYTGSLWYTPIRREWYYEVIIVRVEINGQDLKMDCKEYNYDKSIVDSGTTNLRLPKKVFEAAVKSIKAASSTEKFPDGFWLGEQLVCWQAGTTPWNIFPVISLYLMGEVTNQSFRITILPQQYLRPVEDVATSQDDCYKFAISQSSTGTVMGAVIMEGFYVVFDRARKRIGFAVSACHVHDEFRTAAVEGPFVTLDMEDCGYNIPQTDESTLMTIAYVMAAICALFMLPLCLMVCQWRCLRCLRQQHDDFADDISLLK
# Summary of the method: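 Cell-free assay of recombinant Sf9-expressed human BACE with fluorescent substrate, read by fluorescence intensity after 1 h. Primary screen in duplicate at 25 uM; actives then run in concentration series; loss of signal relative to DMSO.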
# [9] = system: rat Monoamine Oxidase, MAO-A, Central (MAOAC), gene 29253; experiment: NVS_ENZ_rMAOAC: NovaScreen (NVS) Enzymatic Assay for rat Monoamine Oxidase, MAO-A, Central (MAOAC) (AID 2283243);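 further: potency refers to inhibition seen as signal drop below DMSO baseline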
# Summary of the method: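 Rat brain tissue extract used as enzyme source in a cell-free radiometric assay, read by scintillation counting 1.5 hours after dosing. Loss of signal relative to DMSO baseline scored; primary screen at 25 uM in duplicate, actives followed up in concentration series.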
# [10] = target: human Tyrosine Protein Kinase Receptor Tie-2 (Tie2), TEK (gene 7010) (UniProt Q02763); experiment: NVS_ENZ_hTie2: NovaScreen (NVS) Enzymatic Assay for human Tyrosine Protein Kinase Receptor Tie-2 (Tie2) (AID 2283225)
# human Tyrosine Protein Kinase Receptor Tie-2 (Tie2), TEK (gene 7010), sequence (Q02763 whole entry, looked up): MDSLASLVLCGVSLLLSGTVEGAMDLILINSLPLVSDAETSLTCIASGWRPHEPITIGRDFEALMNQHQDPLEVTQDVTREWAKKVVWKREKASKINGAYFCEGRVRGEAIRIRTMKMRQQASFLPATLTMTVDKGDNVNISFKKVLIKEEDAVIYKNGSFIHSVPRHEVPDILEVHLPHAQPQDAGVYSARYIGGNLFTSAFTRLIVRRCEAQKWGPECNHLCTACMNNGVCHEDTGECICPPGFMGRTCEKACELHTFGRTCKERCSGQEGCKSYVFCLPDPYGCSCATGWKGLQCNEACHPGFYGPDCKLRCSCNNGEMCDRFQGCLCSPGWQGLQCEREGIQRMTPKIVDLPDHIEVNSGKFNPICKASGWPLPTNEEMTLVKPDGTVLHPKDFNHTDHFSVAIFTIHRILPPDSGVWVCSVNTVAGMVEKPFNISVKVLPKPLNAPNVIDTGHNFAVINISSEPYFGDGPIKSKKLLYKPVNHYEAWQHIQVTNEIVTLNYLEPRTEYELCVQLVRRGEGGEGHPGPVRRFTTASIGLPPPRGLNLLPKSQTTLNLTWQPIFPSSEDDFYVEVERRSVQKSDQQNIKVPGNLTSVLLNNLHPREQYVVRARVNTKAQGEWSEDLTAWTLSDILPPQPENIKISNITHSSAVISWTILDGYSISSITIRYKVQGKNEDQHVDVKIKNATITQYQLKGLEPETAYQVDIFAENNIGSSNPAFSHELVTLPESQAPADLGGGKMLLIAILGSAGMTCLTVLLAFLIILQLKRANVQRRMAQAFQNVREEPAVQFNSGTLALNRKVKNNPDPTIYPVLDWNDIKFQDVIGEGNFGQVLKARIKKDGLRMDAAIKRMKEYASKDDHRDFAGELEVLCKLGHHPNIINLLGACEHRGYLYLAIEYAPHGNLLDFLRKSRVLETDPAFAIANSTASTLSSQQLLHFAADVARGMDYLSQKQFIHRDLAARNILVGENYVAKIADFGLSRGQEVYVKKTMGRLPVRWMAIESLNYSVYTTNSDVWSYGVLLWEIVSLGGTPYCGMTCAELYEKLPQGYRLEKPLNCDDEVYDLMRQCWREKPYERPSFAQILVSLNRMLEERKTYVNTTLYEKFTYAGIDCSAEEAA
# Summary of the method: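 Recombinant human Tie2 kinase activity was read cell-free by fluorescence with electrophoretic mobility shift, 1 hour after dosing. The screen used 25 uM in duplicate, then concentration-response up to 50 uM. Signal loss was scored against DMSO.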
# [11] = read-out: Cyclin D2 (CCND2), CCND2 (gene 894); experiment: LTEA_HepaRG_CCND2: Life Technologies and Expression Analysis (LTEA) Assay for Cyclin D2 (CCND2) using HepaRG (AID 2283449; active means hit-call score of the fitted dose curve at least 0.9, where 1 is the maximum; inactive means score below 0.9;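 further: CCND2 transcript measured by TaqMan qRT-PCR and normalised to three housekeeping genes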); conditions: mRNA level, 48 h; actives raise or lower the signal
# Summary of the method: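 Differentiated human HepaRG cells were exposed for 48 h in serum-free induction medium to eight half-log concentrations topping at 100 uM (0.5% DMSO vehicle). CCND2 mRNA was quantified by TaqMan qRT-PCR, normalised to ACTB, GAPDH and POLR2A, and fitted bidirectionally against DMSO.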
# [12] = read-out: Nuclear factor NF-kappa-B p105 subunit (Homo sapiens) (UniProt P19838); experiment: LTEA_HepaRG_NFKB1: Life Technologies and Expression Analysis (LTEA) Assay for Nuclear Factor Kappa B Subunit 1 (NFKB1) using HepaRG (AID 2283521; active means hit-call score of the fitted dose curve at least 0.9, where 1 is the maximum; inactive means score below 0.9;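 further: TaqMan qRT-PCR transcript normalised to ACTB GAPDH and POLR2A housekeeping genes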); conditions: mRNA level, 48 h; actives raise or lower the signal
# Summary of the method: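 NFKB1 transcript was measured by TaqMan qRT-PCR on Fluidigm arrays, normalised to three housekeeping genes and fitted in both directions against 0.5% DMSO. HepaRG cells were dosed in duplicate for 48 h in serum-free induction medium, eight half-log steps from 100 uM.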
# [13] = Tanguay_ZF_120hpf_CIRC_legacy: (Legacy) Oregon State University Tanguay Lab 120 Hour Post-fertilization zebrafish Assay for Circulatory Malformation (AID 2283651)
# Summary of the method: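 Dechorionated wild-type 5D zebrafish embryos, one per well, statically exposed from 6 to 120 hpf at 28C with 0.64% DMSO; circulatory malformation scored present/absent by brightfield microscopy at 120 hpf, dead embryos excluded.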
# [14] = target: chimpanzee Androgen Receptor (AR), AR (gene 747460) (UniProt O97775); experiment: NVS_NR_cAR: NovaScreen (NVS) Nuclear Receptor Binding Assay for chimpanzee Androgen Receptor (AR) (AID 2283346);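 further: radioligand displacement from AR measured by scintillation counting in a cell-free assay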
# Summary of the method: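 Cell-free radioligand displacement using receptor protein extracted from Sf9/Sf21 cells; bound radioligand measured by scintillation counting 72 hours after chemical dosing. Loss of signal versus DMSO baseline indicates binding; primary screen single-concentration in duplicate at 25 uM, actives followed in concentration series.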
# [15] = target: rat Gamma-Aminobutyric Acid Type A Receptor BDZ, alpha 6 site (GABARa6), Gabra6 (gene 29708) (UniProt P30191); experiment: NVS_LGIC_rGABARa6: NovaScreen (NVS) Ligand-Gated Ion Channel Assay for rat Gamma-Aminobutyric Acid Type A Receptor BDZ, alpha 6 site (GABARa6) (AID 2283339)
# rat Gamma-Aminobutyric Acid Type A Receptor BDZ, alpha 6 site (GABARa6), Gabra6 (gene 29708), sequence (P30191 whole entry, looked up): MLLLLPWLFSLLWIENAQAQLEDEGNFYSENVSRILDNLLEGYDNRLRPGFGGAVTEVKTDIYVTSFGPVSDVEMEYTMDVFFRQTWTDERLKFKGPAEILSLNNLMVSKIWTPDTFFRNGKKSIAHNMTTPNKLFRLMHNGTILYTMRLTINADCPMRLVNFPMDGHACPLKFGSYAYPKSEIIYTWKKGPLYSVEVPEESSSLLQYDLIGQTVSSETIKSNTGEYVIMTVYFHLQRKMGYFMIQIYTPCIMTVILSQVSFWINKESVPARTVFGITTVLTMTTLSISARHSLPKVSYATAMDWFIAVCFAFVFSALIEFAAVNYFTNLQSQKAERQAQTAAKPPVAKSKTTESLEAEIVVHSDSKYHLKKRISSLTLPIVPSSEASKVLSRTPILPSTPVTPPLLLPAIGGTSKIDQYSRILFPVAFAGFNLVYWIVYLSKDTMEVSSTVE
# Summary of the method: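 Rat cerebellar membranes; radioligand binding, filtration and scintillation counting, read 1 h after dosing. Single-concentration duplicate screen at 25 uM, then concentration-response up to 50 uM for actives; loss of signal fitted versus DMSO baseline.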
# PGR (gene 5241) [16] = target: PGR (gene 5241) (UniProt P06401); experiment: TOX21_PR_BLA_Followup_Agonist_ratio: Tox21 HEK293 Progesterone Receptor (PR) Agonism Beta-lactamase Follow-Up Assay, Ratio (AID 2283933)
# PGR (gene 5241), sequence (P06401 whole entry, looked up): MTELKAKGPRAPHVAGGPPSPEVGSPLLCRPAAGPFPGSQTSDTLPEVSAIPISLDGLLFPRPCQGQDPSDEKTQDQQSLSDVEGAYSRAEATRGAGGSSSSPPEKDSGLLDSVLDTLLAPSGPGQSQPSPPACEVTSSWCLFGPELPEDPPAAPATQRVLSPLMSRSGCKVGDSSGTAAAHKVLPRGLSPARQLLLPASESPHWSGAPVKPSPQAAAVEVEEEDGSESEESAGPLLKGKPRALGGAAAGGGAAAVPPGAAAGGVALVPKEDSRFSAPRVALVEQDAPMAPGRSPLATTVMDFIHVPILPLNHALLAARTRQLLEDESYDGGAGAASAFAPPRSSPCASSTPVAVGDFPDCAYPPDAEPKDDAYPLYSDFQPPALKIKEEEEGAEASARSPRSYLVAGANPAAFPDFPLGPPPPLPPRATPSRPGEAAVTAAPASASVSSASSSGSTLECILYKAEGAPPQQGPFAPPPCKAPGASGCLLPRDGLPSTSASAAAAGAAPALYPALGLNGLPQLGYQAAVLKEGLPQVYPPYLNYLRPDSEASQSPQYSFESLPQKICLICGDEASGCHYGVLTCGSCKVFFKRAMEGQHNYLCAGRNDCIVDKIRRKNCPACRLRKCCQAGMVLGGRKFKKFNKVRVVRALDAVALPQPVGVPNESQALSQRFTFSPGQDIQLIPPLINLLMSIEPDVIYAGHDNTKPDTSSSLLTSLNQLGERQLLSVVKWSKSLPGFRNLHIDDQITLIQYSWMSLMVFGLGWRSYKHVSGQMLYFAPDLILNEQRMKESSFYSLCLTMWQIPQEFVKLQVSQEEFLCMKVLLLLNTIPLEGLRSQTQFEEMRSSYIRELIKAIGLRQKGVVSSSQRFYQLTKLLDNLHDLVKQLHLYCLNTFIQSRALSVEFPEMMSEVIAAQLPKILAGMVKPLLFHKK
# Summary of the method: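 PR-UAS-bla HEK293T cells in medium with 2% charcoal-stripped FBS were dosed after 6 h plating and incubated 16 h at 37C. LiveBLAzer FRET substrate was added for 2 h at room temperature. Cleaved/uncleaved substrate ratio fitted against DMSO; CellTiter-Glo viability run in the same wells.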
# PGR (gene 5241) [17] = target: PGR (gene 5241) (UniProt P06401); experiment: TOX21_PR_LUC_Followup_Agonist: Tox21 HEK293 Progesterone Receptor (PR) Agonism Luciferase Follow-Up Assay (AID 2283937; active means hit-call score of the fitted dose curve at least 0.9, where 1 is the maximum; inactive means score below 0.9)
# Summary of the method: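 HEK293-PR-A-luc cells, conditioned 5 days in 10% charcoal-stripped FBS medium, seeded 3,000/well for 5 h, then compound-treated 16 h at 37C. ONE-Glo luminescence read after 30 min at room temperature; gain of signal versus DMSO.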
# [18] = target: human Vascular Endothelial Growth Factor Receptor 3 (VEGFR3), FLT4 (gene 2324) (UniProt P35916); experiment: NVS_ENZ_hVEGFR3: NovaScreen (NVS) Enzymatic Assay for human Vascular Endothelial Growth Factor Receptor 3 (VEGFR3) (AID 2283229)
# Summary of the method: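 Cell-free recombinant VEGFR3 kinase reaction with fluorescent substrate, read 1 h after dosing by electrophoretic mobility shift separation of substrate and product. Single-concentration duplicate screen at 25 uM, then concentration-response up to 50 uM; loss of activity versus DMSO.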
# [19] = system: zebrafish Androgen Receptor (AR), gene 100005148; experiment: ATG_zfAR_XSP1: Attagene TRANS-FACTORIAL Multi-Species (XSP1) HepG2 Assay for zebrafish Androgen Receptor (AR) (AID 2283771)
# Summary of the method: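 HepG2 cells were transiently transfected with a zebrafish AR-GAL4 reporter system and partially stimulated with 3 nM 6-alpha-fluorotestosterone. Reporter mRNA was measured after 24 h dosing by RT-PCR with capillary electrophoresis, and gain-of-signal was fitted relative to DMSO.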
# Nuclear factor NF-kappa-B p105 subunit (Homo sapiens), sequence (P19838 whole entry, looked up): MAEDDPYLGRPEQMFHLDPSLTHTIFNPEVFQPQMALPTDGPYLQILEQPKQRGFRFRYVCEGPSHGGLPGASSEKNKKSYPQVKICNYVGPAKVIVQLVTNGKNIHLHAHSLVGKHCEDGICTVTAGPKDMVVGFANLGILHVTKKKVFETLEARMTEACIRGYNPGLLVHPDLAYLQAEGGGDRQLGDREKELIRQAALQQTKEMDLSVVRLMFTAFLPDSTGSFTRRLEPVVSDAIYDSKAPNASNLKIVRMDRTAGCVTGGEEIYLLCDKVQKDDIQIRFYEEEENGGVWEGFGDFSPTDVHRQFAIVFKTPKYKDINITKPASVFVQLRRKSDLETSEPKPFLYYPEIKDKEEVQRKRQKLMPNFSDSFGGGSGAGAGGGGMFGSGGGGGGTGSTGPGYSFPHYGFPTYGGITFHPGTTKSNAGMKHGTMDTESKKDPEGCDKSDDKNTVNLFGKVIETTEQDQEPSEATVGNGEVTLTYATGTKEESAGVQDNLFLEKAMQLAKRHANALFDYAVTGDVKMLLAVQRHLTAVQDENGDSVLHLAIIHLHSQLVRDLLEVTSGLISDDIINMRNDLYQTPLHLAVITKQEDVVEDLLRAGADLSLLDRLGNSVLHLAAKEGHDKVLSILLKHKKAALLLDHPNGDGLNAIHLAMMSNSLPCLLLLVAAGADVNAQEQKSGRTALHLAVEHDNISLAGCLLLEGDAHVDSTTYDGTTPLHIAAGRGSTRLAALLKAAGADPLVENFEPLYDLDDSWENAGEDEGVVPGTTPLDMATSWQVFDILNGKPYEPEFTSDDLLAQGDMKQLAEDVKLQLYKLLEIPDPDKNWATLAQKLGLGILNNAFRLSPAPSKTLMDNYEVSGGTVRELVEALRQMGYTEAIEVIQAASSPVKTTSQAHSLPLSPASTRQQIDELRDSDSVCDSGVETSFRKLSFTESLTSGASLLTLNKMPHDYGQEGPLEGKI
structure (smiles),measurement,setting,value
Cc1ccc(OP(=O)(Oc2ccc(C)cc2)Oc2ccc(C)cc2)cc1 (tested in a mixture with another compound),outcome,[1],inactive
same,AC50,[2],20.6 µM (active)
same,outcome,[3],inactive
same,AC50,[4],25.6 µM (active)
same,AC50,[5],20.2 µM (active)
CC1CCCC1.[C-]#[O+].[C-]#[O+].[C-]#[O+].[Mn],outcome,[6],inactive
CCOC(=O)NC(=S)Nc1ccccc1NC(=S)NC(=O)OCC,AC50,"rat CYP3A1, gene 25642",1.53 µM (active)
Nc1ccc(-c2ccc(N)c(N)c2)cc1N,AC50,[7],4.48 µM (active)
same,AC50,[8],10.2 µM (active)
same,AC50,[9],14.1 µM (active)
O=C(CCl)c1ccccc1,outcome,[10],inactive
same,outcome,[6],inactive
same,outcome,[11],inactive
same,outcome,[12],inactive
same,outcome,[13],inactive
CC[N+](=O)[O-],outcome,[14],inactive
C[C@]12CC[C@H](O)C[C@H]1CC[C@@H]1[C@@H]2C[C@@H](O)[C@]2(C)[C@@H](C3=CC(=O)OC3)CC[C@]12O,outcome,[15],inactive
C[C@]12CC[C@H]3[C@@H](CC[C@@]45O[C@@H]4C(O)=C(C#N)C[C@]35C)[C@@H]1CC[C@@H]2O,outcome,PGR (gene 5241) [16],inactive
same,outcome,PGR (gene 5241) [17],inactive
CC(Cc1ccc(C(C)(C)C)cc1)CN1C[C@@H](C)O[C@@H](C)C1 (stereo not given in full),outcome,[18],inactive
CC(C)CCCCCCCOC(=O)c1ccccc1C(=O)OCCCCCCCC(C)C,outcome,[19],inactive
CNC(=N[N+](=O)[O-])NCC1CCOC1 (stereo not given),outcome,[1],inactive
same,outcome,[2],inactive
same,outcome,[3],inactive
same,outcome,[5],inactive
N#CCCCCC#N,outcome,[11],inactive
same,outcome,[13],inactive
CC(C)COP(=O)(OCC(C)C)OCC(C)C,outcome,[8],inactive
CC1(C)[C@H](C(=O)O[C@H](C#N)c2cccc(Oc3ccccc3)c2)[C@@H]1C=C(Br)Br,AC50,[7],2.27 µM (active)
same,outcome,"rat CYP3A1, gene 25642",inactive
same,outcome,[4],inactive
CNC(=O)Oc1cc(C)c(SC)c(C)c1,AC50,[9],14 µM (active)
O=[N+]([O-])c1ccc(Cl)cc1,outcome,[10],inactive
same,outcome,[18],inactive
same,outcome,[12],inactive
N#Cc1cc(I)c(O)c(I)c1,outcome,PGR (gene 5241) [16],inactive
same,outcome,PGR (gene 5241) [17],inactive
CC(=O)c1cc2c(cc1C)C(C)(C)C(C)CC2(C)C (stereo not given),outcome,[14],inactive
same,AC50,[19],64.4 µM (active)
C=COCCCl,outcome,[15],inactive
